# Data taken from ChEMBL document CHEMBL2218924, “A broad activity screen in support of a chemogenomic map for kinase signalling research and drug discovery” (Biochem J, 2013).
# Tests used:
# [1] = molecular target: T1, Ephrin type-A receptor 3 (Homo sapiens) (UniProt P29320); details: at 10 µM
# T1 sequence (whole entry): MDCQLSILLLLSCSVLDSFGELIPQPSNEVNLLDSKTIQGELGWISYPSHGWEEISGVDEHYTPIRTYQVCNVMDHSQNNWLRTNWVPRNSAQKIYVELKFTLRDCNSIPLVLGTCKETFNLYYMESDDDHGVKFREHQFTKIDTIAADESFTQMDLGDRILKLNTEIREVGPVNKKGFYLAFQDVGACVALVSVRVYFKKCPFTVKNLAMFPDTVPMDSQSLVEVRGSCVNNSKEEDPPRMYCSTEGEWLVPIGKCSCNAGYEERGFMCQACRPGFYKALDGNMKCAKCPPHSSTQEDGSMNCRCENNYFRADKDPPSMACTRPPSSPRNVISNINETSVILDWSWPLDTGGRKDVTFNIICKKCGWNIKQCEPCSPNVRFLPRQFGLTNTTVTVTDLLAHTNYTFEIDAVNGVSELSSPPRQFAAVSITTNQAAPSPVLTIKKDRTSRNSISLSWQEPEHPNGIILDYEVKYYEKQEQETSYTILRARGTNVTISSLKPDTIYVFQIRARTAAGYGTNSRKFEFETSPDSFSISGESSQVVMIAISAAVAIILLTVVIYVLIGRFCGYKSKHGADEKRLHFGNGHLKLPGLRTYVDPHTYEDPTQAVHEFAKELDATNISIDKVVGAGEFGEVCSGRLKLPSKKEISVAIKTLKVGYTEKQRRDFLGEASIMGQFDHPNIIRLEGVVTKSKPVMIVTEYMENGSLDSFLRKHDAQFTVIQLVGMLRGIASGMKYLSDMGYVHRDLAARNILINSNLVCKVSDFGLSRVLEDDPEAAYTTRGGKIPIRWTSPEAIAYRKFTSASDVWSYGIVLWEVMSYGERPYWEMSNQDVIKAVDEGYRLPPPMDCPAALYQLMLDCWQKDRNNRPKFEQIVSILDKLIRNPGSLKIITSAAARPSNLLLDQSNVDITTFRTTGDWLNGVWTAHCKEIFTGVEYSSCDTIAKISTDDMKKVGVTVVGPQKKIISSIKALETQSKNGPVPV
# [2] = molecular target: Ephrin type-A receptor 4 (Homo sapiens) (UniProt P54764); details: at 1 µM
# Sequence of Ephrin type-A receptor 4 (Homo sapiens) (P54764 whole entry): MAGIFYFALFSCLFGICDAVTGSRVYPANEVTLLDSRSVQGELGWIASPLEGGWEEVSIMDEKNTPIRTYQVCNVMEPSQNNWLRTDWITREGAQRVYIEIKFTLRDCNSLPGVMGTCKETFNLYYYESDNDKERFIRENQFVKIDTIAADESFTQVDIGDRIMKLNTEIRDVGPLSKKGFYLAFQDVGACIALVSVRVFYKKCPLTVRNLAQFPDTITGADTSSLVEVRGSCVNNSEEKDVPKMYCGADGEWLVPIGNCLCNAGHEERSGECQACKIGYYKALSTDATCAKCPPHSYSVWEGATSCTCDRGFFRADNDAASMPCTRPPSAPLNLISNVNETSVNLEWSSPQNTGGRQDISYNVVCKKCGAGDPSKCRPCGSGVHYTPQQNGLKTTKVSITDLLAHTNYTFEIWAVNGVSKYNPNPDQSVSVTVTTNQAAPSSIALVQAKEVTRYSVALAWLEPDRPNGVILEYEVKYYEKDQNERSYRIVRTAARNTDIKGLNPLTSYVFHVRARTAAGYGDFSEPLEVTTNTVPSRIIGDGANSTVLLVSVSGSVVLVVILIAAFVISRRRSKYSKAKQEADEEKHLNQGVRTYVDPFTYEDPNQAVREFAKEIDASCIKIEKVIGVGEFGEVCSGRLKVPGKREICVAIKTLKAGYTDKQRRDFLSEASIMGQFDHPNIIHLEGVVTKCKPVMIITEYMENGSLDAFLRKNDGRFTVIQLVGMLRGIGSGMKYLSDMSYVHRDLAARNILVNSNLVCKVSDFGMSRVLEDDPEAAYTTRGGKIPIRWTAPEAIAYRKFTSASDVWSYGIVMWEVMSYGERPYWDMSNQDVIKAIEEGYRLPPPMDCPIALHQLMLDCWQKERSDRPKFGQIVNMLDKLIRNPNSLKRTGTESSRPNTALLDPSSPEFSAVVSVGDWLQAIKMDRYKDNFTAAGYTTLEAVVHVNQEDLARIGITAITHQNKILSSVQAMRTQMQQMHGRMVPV
# [3] = molecular target: Ephrin type-A receptor 4 (Homo sapiens) (UniProt P54764); details: at 10 µM
# [4] = molecular target: Ephrin type-A receptor 5 (Homo sapiens) (UniProt P54756); details: at 1 µM
# Sequence of Ephrin type-A receptor 5 (Homo sapiens) (P54756 whole entry): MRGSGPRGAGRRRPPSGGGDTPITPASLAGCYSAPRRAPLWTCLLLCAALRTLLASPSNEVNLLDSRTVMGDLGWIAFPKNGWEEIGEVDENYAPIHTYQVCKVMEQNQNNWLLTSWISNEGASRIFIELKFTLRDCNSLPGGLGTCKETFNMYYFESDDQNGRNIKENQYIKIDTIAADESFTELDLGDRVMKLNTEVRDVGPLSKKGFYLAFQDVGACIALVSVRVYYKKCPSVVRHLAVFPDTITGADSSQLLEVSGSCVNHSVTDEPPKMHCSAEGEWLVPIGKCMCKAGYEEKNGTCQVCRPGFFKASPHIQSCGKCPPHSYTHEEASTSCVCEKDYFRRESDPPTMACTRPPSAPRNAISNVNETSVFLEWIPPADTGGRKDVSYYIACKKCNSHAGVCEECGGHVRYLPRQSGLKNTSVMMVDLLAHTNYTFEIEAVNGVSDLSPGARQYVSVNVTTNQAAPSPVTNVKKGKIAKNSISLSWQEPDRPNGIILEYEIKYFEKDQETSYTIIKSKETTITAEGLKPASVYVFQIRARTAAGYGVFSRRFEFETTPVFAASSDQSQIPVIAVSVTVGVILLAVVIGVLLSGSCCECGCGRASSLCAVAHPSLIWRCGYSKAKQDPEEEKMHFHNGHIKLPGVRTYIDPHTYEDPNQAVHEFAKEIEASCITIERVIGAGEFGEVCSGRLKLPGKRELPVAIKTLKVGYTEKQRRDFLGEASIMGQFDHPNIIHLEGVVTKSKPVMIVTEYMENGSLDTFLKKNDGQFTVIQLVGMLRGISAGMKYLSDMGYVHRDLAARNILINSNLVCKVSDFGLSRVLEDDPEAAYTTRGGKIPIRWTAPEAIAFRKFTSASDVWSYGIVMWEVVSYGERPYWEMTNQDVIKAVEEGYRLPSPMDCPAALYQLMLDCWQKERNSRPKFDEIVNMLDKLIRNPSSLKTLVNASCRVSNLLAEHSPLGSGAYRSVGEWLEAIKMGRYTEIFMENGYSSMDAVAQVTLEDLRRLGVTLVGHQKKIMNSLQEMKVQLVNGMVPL
# [5] = molecular target: Ephrin type-A receptor 5 (Homo sapiens) (UniProt P54756); details: at 10 µM
# [6] = molecular target: Ephrin type-A receptor 7 (Homo sapiens) (UniProt Q15375); details: at 1 µM
# Sequence of Ephrin type-A receptor 7 (Homo sapiens) (Q15375 28-998 limits assumed): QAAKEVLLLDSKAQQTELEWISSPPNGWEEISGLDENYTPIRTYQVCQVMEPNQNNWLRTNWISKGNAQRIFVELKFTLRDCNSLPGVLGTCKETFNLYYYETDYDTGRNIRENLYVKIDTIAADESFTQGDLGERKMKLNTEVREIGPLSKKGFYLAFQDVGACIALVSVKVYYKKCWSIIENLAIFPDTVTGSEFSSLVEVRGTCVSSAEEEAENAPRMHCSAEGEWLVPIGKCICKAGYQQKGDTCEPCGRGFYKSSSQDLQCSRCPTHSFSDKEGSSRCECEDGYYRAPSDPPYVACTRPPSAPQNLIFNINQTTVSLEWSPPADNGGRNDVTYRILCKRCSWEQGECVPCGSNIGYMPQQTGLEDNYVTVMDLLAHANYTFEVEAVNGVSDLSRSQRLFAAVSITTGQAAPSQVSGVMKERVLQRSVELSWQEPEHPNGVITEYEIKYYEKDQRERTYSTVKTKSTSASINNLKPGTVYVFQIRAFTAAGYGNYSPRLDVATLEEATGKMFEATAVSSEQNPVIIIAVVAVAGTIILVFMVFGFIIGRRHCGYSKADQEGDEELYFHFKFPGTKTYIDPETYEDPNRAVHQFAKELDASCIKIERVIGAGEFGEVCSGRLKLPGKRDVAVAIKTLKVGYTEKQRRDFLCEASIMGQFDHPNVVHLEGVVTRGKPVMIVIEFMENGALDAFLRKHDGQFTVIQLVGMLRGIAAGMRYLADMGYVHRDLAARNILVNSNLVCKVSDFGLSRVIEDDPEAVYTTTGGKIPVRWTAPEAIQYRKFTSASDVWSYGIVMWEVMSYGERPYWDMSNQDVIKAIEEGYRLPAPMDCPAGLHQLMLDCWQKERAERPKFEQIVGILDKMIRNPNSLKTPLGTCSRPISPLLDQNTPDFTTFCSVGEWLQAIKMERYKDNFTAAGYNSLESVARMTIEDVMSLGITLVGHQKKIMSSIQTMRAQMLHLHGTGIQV
# [7] = molecular target: Ephrin type-A receptor 7 (Homo sapiens) (UniProt Q15375); details: at 10 µM
# [8] = molecular target: T2, Ephrin type-A receptor 8 (Homo sapiens) (UniProt P29322); details: at 1 µM
# T2 sequence (whole entry): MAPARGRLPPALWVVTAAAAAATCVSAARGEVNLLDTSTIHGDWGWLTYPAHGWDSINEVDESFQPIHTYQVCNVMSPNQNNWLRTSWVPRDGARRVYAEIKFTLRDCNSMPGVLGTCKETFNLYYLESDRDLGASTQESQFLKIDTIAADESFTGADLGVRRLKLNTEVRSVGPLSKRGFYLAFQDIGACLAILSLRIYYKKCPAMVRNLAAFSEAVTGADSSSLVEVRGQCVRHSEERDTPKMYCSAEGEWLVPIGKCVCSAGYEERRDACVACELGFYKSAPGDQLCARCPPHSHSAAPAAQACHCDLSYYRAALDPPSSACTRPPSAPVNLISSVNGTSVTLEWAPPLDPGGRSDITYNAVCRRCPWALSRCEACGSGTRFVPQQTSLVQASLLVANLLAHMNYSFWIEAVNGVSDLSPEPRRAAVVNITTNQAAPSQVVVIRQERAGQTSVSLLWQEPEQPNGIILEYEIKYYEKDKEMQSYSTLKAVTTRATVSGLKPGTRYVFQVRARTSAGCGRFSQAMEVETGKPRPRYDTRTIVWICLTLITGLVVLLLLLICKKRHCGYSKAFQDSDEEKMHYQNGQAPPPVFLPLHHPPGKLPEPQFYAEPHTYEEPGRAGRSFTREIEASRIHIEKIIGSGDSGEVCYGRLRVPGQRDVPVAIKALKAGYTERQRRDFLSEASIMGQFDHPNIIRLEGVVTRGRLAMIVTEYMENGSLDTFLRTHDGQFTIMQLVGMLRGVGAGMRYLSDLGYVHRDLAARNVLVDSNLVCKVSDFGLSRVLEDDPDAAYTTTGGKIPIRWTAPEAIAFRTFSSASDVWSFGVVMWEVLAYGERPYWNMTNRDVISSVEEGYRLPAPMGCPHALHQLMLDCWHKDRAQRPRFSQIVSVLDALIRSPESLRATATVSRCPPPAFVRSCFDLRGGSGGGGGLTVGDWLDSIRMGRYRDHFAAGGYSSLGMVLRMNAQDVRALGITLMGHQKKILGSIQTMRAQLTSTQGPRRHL
# [9] = molecular target: T2, Ephrin type-A receptor 8 (Homo sapiens); details: at 10 µM
# [10] = molecular target: T3, Ephrin type-B receptor 1 (Homo sapiens) (UniProt P54762); details: at 1 µM
# T3 sequence (whole entry): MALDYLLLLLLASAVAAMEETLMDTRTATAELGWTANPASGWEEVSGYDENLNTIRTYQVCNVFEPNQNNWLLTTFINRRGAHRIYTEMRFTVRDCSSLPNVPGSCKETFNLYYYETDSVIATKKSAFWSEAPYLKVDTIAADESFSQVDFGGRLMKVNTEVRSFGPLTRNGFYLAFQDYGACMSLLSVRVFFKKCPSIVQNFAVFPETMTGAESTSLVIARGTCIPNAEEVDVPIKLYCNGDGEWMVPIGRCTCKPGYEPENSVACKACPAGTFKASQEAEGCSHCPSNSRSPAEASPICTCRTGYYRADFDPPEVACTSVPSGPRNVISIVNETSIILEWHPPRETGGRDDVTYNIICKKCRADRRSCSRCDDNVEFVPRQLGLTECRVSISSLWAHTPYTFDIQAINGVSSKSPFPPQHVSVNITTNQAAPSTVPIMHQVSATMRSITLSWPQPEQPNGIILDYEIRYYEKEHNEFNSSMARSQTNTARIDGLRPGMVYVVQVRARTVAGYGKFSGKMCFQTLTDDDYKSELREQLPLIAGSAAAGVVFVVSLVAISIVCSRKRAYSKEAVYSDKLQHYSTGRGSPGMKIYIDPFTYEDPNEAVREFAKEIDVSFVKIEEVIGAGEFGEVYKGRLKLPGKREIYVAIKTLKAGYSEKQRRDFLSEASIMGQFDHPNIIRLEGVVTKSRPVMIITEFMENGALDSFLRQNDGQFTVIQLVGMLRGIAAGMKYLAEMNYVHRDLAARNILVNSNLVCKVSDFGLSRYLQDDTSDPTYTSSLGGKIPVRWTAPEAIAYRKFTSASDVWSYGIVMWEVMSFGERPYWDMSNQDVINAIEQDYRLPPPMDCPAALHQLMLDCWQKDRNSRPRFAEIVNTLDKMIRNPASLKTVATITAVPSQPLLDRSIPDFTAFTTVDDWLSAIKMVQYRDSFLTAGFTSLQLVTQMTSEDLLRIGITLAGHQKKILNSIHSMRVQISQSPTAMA
structure (smiles),measurement,setting,value
CNc1cc2c(Nc3cccc(Br)c3)ncnc2cn1,residual activity,[1],78%
same,residual activity,[2],105%
same,residual activity,[3],95%
same,residual activity,[4],103%
same,residual activity,[5],92%
same,residual activity,[6],90%
same,residual activity,[7],54%
same,residual activity,[8],98%
same,residual activity,[9],69%
same,residual activity,[10],93%
